PubChem BioAssay (Tox21)
Results filed as inconclusive are left out. The source made the active and inactive calls. Unless noted, the call rests on the fitted dose curve.

Experiments:
[1] = Nuclear factor erythroid 2-related factor 2/antioxidant responsive element (Nrf2/ARE) small molecule agonists: qHTS cell viability counter screen in human keratinocytes (AID 1919968; active means well fitted curve in the direction sought with a large enough effect in the repeat runs; an effect the other way counts as inactive or inconclusive; further: nearly all actives have a fitted effect of over 55% in size; further: potency means the concentration at half of the fitted maximal effect)
Method in brief: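 KeratinoSens cells (HaCaT keratinocytes stably carrying an ARE-luciferase reporter) were seeded at 1,500 cells/well and rested 5 h at 37 C/5% CO2. They were then exposed to compounds in DMSO for 23 h. Viability was read by CellTiter-Fluor fluorescence after 1 h.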

[2] = Nuclear factor erythroid 2-related factor 2/antioxidant responsive element (Nrf2/ARE) small molecule agonists: luciferase reporter gene qHTS assay in human keratinocytes (AID 1919969); further: nearly all actives have a fitted effect of over 35% in size; further: potency means the concentration at half of the fitted maximal effect
[3] = biological target: KiSS-1 receptor (Homo sapiens) (UniProt Q969F8); experiment: Human kisspeptin (KISS1R) small molecule agonists, calcium flux assay in KISS1R-HEK293 cells (AID 1920064; active means well fitted curve in the direction sought with a large enough effect in the repeat runs; an effect the other way counts as inactive or inconclusive)
Chain of KiSS-1 receptor (Homo sapiens) (Q969F8 whole entry, looked up): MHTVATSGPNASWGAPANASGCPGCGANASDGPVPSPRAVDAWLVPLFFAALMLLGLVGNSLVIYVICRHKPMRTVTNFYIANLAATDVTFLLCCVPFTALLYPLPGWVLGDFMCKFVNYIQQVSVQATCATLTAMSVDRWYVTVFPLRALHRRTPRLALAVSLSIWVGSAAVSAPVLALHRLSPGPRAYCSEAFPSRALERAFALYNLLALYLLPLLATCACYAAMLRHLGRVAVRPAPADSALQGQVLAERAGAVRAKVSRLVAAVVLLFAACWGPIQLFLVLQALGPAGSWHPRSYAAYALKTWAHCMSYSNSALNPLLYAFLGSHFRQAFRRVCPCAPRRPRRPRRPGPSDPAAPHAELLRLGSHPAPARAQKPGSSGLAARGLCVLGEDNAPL
Method in brief: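 HEK293 cells stably expressing human KISS1R were plated 18 h at 37 °C, loaded with calcium dye for 1 h at 37 °C, then given compound by pin tool. Fluorescence (Ex/Em 480/540) was read kinetically for 3 min.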

[4] = G protein-coupled receptor (GPCR) small molecule agonists, calcium flux assay: HEK293 wild type cell line counter screen (AID 1920065)
Method in brief: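 Cells were plated and cultured 18 h at 37 C/5% CO2, then loaded with calcium dye for 1 h at 37 C. Compounds in DMSO were pin-transferred in agonist mode, and fluorescence (Ex/Em 480/540) was read kinetically for 3 min at 1 s intervals.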

[5] = p53 small molecule agonists, cell-based qHTS assay with human liver microsomes (AID 1963577)
Method in brief: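 Fluorescence of the beta-lactamase reporter in p53RE-bla cells, detected with LiveBLAzer substrate (2 h, room temperature, dark), served as the read-out after 16 h compound exposure at 37 C with human liver microsomes and NADPH, each 0.5 mg/mL final.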

[6] = p53 small molecule agonists, cell-based qHTS assay with rat liver microsomes (AID 1963578)
Method in brief: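 Cells carrying a p53 response element–beta-lactamase reporter were plated and rested 5 h, then dosed with compound in DMSO plus rat liver microsomes and NADPH, each at 0.5 mg/mL final. After 16 h at 37 C, LiveBLAzer substrate was added for 2 h.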

[7] = p53 small molecule agonists, cell-based qHTS assay with human liver microsomes: qHTS cell viability counter screen (AID 1963579); further: nearly all actives have a fitted effect of over 45% in size
Method in brief: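 Cytotoxicity counter screen: p53RE-bla, 4,000 cells/well; 5 h settle, 37 C/5% CO2; cpd + HLM 0.5 mg/mL + NADPH 0.5 mg/mL (final); 16 h, 37 C; CellTiter-Glo, 30 min RT, luminescence.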

[8] = p53 small molecule agonists, cell-based qHTS assay with rat liver microsomes: qHTS cell viability counter screen (AID 1963580); further: nearly all actives have a fitted effect of over 45% in size
Method in brief: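 Viability is assessed in parallel with the p53 reporter read: HCT-116 p53RE-bla cells receive compounds plus rat microsomes and NADPH (0.5 mg/mL final apiece), incubate 16 h at 37 C, and then CellTiter-Glo luminescence is recorded.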

[9] = p53 small molecule agonists, cell-based qHTS assay: qHTS cell viability counter screen (AID 1963581); further: nearly all actives have a fitted effect of over 45% in size
Method in brief: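 p53RE-bla HCT-116 cells were exposed to compounds for 16 h at 37 C; after the beta-lactamase FRET read in the same wells, CellTiter-Glo was added and luminescence (intracellular ATP) read after 30 min at room temperature.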

[10] = p53 small molecule agonists, cell-based qHTS assay (AID 1963582; active means well fitted activation curve with a large enough effect in the signal ratio in the repeat runs, not every such curve was filed as active; the % refers to the signal ratio)
Method in brief: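 p53RE-bla beta-lactamase reporter cells rested 5 h at 37 C/5% CO2, then received compounds in DMSO by pin transfer and were incubated 16 h at 37 C. LiveBLAzer B/G FRET substrate was loaded for 2 h at room temperature before fluorescence reading.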

[11] = biological target: 5-hydroxytryptamine receptor 2A (Homo sapiens) (UniProt P28223); experiment: 5-hydroxytryptamine receptor 2A (HTR2A) small molecule agonists, cell-based qHTS assay (AID 1963587); further: nearly all actives have a fitted effect of over 30% in size; further: potency means the concentration at half of the fitted maximal effect
Chain of 5-hydroxytryptamine receptor 2A (Homo sapiens) (P28223 whole entry, looked up): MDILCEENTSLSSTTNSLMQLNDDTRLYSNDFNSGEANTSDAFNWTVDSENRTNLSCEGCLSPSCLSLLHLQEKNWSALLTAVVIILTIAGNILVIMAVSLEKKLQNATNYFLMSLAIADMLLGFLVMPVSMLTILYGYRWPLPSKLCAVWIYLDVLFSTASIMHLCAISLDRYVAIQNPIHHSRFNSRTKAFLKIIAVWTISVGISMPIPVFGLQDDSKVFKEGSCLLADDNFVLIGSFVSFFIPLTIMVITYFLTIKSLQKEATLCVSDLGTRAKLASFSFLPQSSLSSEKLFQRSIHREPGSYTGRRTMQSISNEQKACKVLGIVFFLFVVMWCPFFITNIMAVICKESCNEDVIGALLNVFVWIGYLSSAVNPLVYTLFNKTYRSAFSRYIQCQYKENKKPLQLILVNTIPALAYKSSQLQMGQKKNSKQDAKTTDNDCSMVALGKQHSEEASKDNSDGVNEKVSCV
Method in brief: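 CHO cells stably expressing human HTR2A, plated 18 h, loaded with calcium dye 1 h at 37 C. Agonist mode: compounds added and intracellular calcium fluorescence recorded kinetically for 2 min at 1 sec intervals.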

[12] = biological target: Muscarinic acetylcholine receptor M1 (Homo sapiens) (UniProt P11229); experiment: Cholinergic receptor muscarinic 1 (CHRM1) small molecule antagonists, cell-based qHTS assay (AID 1963588); further: nearly all actives have a fitted effect of over 40% in size; further: potency means the concentration at half of the fitted maximal effect
Chain of Muscarinic acetylcholine receptor M1 (Homo sapiens) (P11229 whole entry, looked up): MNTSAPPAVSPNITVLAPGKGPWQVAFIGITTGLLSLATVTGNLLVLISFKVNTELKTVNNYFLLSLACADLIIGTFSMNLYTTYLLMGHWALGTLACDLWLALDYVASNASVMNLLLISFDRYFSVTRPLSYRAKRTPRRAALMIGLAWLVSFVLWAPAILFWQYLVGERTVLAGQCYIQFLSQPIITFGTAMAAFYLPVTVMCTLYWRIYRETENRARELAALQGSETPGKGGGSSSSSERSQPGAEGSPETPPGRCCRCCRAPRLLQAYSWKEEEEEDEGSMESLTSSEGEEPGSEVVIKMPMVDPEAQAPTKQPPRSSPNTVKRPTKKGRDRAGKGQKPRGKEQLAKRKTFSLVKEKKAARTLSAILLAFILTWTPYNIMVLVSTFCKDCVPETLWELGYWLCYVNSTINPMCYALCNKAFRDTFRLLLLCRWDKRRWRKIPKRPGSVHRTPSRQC
Method in brief: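 CHRM1-CHO calcium-flux assay, antagonist mode. Cells were seeded 18 h, dye-loaded 1 h at 37 C and given compound for 5 min at RT, then acetylcholine was added at 50nM. FDSS fluorescence was read 3 min; 15 concentrations, three runs.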

[13] = biological target: Muscarinic acetylcholine receptor M1 (Homo sapiens) (UniProt P11229); experiment: Cholinergic receptor muscarinic 1 (CHRM1) small molecule agonists, cell-based qHTS assay (AID 1963589); further: nearly all actives have a fitted effect of over 35% in size
Method in brief: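 CHO cells stably expressing human CHRM1, seeded 18 h at 37 C/5% CO2, dye-loaded 1 h at 37 C, then given compound in agonist mode; intracellular calcium fluorescence read kinetically at 1 s intervals. Fifteen concentrations, three independent runs.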

[14] = cAMP Responsive Elements (CRE) small molecule agonists, cell-based qHTS assay (AID 1963590)
Method in brief: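 CRE-bla HEK 293T cells in DMEM with 10% dialyzed FBS, NEAA, pyruvate and 25 mM HEPES were plated 18 h at 37 C/5% CO2, then exposed to compounds in DMSO for 3 h before LiveBLAzer B/G FRET substrate addition.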

[15] = cAMP Responsive Elements (CRE) small molecule antagonists, cell-based qHTS assay (AID 1963591; active means well fitted inhibition curve with a large enough effect in the signal ratio in the repeat runs, not every such curve was filed as active; the % refers to the signal ratio)
Method in brief: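 CRE-bla HEK293T cells were plated 18 h at 37 °C/5% CO2, pinned with compound in DMSO, then stimulated with NKH477 at 0.25 uM final for 3 h. LiveBLAzer B/G FRET substrate was added and plates incubated 2 h at room temperature.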

[16] = biological target: Beta-2 adrenergic receptor (Homo sapiens) (UniProt P07550); experiment: Adrenergic beta2 receptor (ADRB2) small molecule antagonists, cell-based qHTS assay (AID 1963592); further: series mostly up to about 92 µM; nearly all actives have a fitted effect of over 50% in size
Chain of Beta-2 adrenergic receptor (Homo sapiens) (P07550 whole entry, looked up): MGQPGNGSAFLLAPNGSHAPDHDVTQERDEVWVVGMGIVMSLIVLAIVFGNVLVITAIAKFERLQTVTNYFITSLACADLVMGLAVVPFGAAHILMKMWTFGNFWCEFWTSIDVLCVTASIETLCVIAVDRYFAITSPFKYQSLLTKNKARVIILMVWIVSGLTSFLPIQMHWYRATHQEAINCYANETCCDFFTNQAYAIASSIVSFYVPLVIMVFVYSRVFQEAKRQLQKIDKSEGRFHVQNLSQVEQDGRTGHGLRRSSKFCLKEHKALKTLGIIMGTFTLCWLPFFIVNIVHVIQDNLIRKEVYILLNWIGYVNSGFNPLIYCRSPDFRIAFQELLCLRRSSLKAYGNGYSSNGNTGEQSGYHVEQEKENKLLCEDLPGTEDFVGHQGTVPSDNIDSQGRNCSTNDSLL
Method in brief: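 Cells (CHO, stable ADRB2 overexpression) incubated 18-20hr at 37C; compounds added from DMSO; agonist mix (1nM isoproterenol, 100uM IBMX, 25uM Ro-20-1724) added; 0.5hr RT; d2-cAMP and anti-cAMP-cryptate added; 1hr RT; 665/615 nm read.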

[17] = biological target: D(2) dopamine receptor (Homo sapiens) (UniProt P14416); experiment: Dopamine D2 receptor (DRD2) small molecule agonists, cell-based qHTS assay (AID 1963594); further: nearly all actives have a fitted effect of over 35% in size
Chain of D(2) dopamine receptor (Homo sapiens) (P14416 whole entry, looked up): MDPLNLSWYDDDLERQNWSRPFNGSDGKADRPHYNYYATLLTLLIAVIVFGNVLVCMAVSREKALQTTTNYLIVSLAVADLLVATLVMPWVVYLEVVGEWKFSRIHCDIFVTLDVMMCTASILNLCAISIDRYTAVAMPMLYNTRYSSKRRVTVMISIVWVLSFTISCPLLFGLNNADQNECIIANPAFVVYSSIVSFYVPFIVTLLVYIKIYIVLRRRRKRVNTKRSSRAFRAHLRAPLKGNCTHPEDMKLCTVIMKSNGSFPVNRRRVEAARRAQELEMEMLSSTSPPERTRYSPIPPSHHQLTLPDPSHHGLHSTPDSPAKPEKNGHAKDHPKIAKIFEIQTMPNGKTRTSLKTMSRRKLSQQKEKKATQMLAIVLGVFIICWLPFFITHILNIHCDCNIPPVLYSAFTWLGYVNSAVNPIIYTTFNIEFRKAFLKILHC
Method in brief: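 HEK293 cells stably expressing human DRD2, pre-treated with PDE inhibitor Ro20-1724 (0.1 mM final) and compound 10 min at room temperature, then stimulated with NKH477 (200nM […]) for 30 min. cAMP read by HTRF (665/620 nm).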

[18] = biological target: D(2) dopamine receptor (Homo sapiens) (UniProt P14416); experiment: Dopamine D2 receptor (DRD2) small molecule antagonists, cell-based qHTS assay (AID 1963595; active means well fitted inhibition curve with a large enough effect in the signal ratio in the repeat runs, with a control signal flat; the % refers to the signal ratio; further: potency means the concentration at half of the fitted maximal effect)
Method in brief: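 HEK293 cells stably expressing DRD2 were preincubated with 0.1 mM Ro20-1724, then with compound for 10 min at room temperature. Cells were stimulated with 200 nM NKH477 plus 12 nM quinpirole for 30 min, and cAMP was read by HTRF.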

[19] = biological target: 5-hydroxytryptamine receptor 2A (Homo sapiens) (UniProt P28223); experiment: 5-hydroxytryptamine receptor 2A (HTR2A) small molecule antagonists, cell-based qHTS assay (AID 1963586); further: nearly all actives have a fitted effect of over 45% in size; further: potency means the concentration at half of the fitted maximal effect
Method in brief: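 Antagonist-mode intracellular calcium assay: DOI (4 nM) added after 5 min compound pre-incubation at room temperature to dye-loaded HTR2A-CHO cells. Fluorescence followed for 3 min, sampled every second.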
On the % scale 0 is the no-effect control and ±100 the full control effect.

CCOc1ccc(NC(=O)OC(C)C)cc1OCC
inactive: Potency [1] | Potency [2] | outcome [3] | outcome [4] | Potency [5] | Potency [6] | Potency [7] | Potency [8] | Potency [9] | Potency [10] | Potency [11] | Potency [12] | Potency [13] | Potency [14] | Potency [15] | Potency [16] | Potency [17] | Potency [18]

CCCCCCCCc1ccc(S(=O)(=O)O)cc1
inactive: Potency [1] | Potency [2] | outcome [3] | outcome [4] | Potency [5] | Potency [6] | Potency [7] | Potency [8] | Potency [9] | Potency [10] | Potency [19] | Potency [12] | Potency [13] | Potency [14] | Potency [16] | Potency [17] | Potency [18]

CC1=NC(C)OC1C (configuration not stated)
inactive: Potency [1] | outcome [3] | outcome [4] | Potency [5] | Potency [6] | Potency [7] | Potency [8] | Potency [9] | Potency [19] | Potency [11] | Potency [13] | Potency [16] | Potency [17] | Potency [18]
active: Potency [2] 61100 nM

CS(=O)(=O)c1ccc([C@@H](C[C@H]2CCC(=O)C2)C(=O)Nc2cnccn2)cc1Cl
inactive: Potency [1] | Potency [2] | outcome [3] | outcome [4] | Potency [5] | Potency [6] | Potency [7] | Potency [8] | Potency [9] | Potency [10] | Potency [19] | Potency [11] | Potency [12] | Potency [13] | Potency [16] | Potency [18]

CCC1(CO)COCOC1
inactive: Potency [1] | Potency [2] | outcome [3] | outcome [4] | Potency [5] | Potency [6] | Potency [7] | Potency [8] | Potency [9] | Potency [10] | Potency [19] | Potency [11] | Potency [14] | Potency [15] | Potency [16] | Potency [17] | Potency [18]

CO/N=C(\C(=O)N[C@@H]1C(=O)N2C(C(=O)O)=C(CSc3nc(=O)c(O)nn3C)CS[C@H]12)c1csc(N)n1
active: Potency [12] 516 nM
inactive: Potency [1] | Potency [2] | outcome [3] | outcome [4] | Potency [5] | Potency [6] | Potency [7] | Potency [8] | Potency [9] | Potency [10] | Potency [19] | Potency [11] | Potency [13] | Potency [16] | Potency [17] | Potency [18]

CCOC(=O)C(=O)c1csc(NC=O)n1
inactive: Potency [1] | Potency [2] | outcome [3] | outcome [4] | Potency [5] | Potency [6] | Potency [7] | Potency [8] | Potency [10] | Potency [19] | Potency [11] | Potency [12] | Potency [13] | Potency [14] | Potency [15] | Potency [16] | Potency [18]

NS(=O)(=O)Cc1noc2ccccc12
inactive: Potency [1] | Potency [2] | outcome [3] | outcome [4] | Potency [5] | Potency [6] | Potency [7] | Potency [8] | Potency [9] | Potency [11] | Potency [12] | Potency [13] | Potency [15] | Potency [16] | Potency [18]

Cc1cccc(CN2CCN(C(c3ccccc3)c3ccc(Cl)cc3)CC2)c1 (configuration not stated)
inactive: Potency [2] | outcome [3] | outcome [4] | Potency [5] | Potency [6] | Potency [7] | Potency [8] | Potency [9] | Potency [11] | Potency [12] | Potency [13] | Potency [15] | Potency [16] | Potency [17] | Potency [18]
active: Potency [1] 18800 nM

CC(C)(C)NCC(O)c1cc(O)cc(O)c1 (configuration not stated)
inactive: Potency [1] | Potency [2] | outcome [3] | outcome [4] | Potency [5] | Potency [6] | Potency [7] | Potency [8] | Potency [9] | Potency [10] | Potency [15] | Potency [17]
active: Potency [18] 10600 nM

CCCCCCCCCCCCCCCCCCOCCO
inactive: activity change, negative = cytotoxicity [1] 1.01% [at 19 µM] | activity, positive = activation [2] -0.745% [at 19 µM] | activation [3] 1.36% [at 15.8 µM] | activation [4] 0.568% [at 11.8 µM] | activation [5] 4.4% [at 13.5 µM] | activation [6] 0.0249% [at 13.6 µM] | activity change, negative = cytotoxicity [7] -1.11% [at 13.5 µM] | activity change, negative = cytotoxicity [8] 2.48% [at 13.5 µM] | activity change, negative = cytotoxicity [9] 16.5% [at 13.5 µM] | activity, negative = inhibition [19] -22.3% [at 12.7 µM] | activity, negative = inhibition [12] -0.0015% [at 12.6 µM] | activation [13] -0.156% [at 15.8 µM] | activation [14] 3.72% [at 19 µM] | activity change, negative = inhibition [15] 0.259% [at 18.9 µM] | activity change, negative = inhibition [16] -12.3% [at 19 µM] | activation [17] -2.91% [at 19 µM] | activity change, negative = inhibition [18] -0.251% [at 18.9 µM]

COc1ccccc1N1CCN(CCCCNC(=O)c2ccc(-c3ccc(C(C)=O)cc3)cc2)CC1
active: Potency [19] 326 nM | Potency [11] 53.5 nM | Potency [12] 1030 nM | Potency [18] 750 nM
inactive: Potency [1] | Potency [2] | outcome [3] | outcome [4] | Potency [5] | Potency [6] | Potency [7] | Potency [8] | Potency [10] | Potency [13] | Potency [14] | Potency [17]

CC(C)(O)CCCC1=CCC(C=O)CC1 (configuration not stated)
inactive: Potency [1] | Potency [2] | outcome [3] | outcome [4] | Potency [5] | Potency [6] | Potency [7] | Potency [8] | Potency [9] | Potency [10] | Potency [11] | Potency [12] | Potency [13] | Potency [14] | Potency [15] | Potency [16] | Potency [17]

CCCSS/C(CCO)=C(\C)N(C=O)Cc1cnc(C)nc1N
inactive: Potency [1] | outcome [3] | outcome [4] | Potency [5] | Potency [6] | Potency [7] | Potency [8] | Potency [19] | Potency [11] | Potency [12] | Potency [13] | Potency [14] | Potency [15] | Potency [17] | Potency [18]
active: Potency [2] 29800 nM
